Marburg entry inh – qHTS for inhibitors of binding or entry into cells for Marburg Virus; Marburg virus pseudotyped entry inhibition, cell reporter; Potency, µM (highest dose often 37.8 µM), for inactives: at the highest dose activity change, negative = inhibition, hits mostly inhibitors; 300,000 compounds, 1.8% hits; AID 540276, 2011; calls by dose curve; tested in HEK293 cells
LASV entry inh – qHTS for Inhibitors of binding or entry into cells for Lassa Virus. Lassa virus pseudotype entry inhibition, cell reporter. Potency, µM (doses to about 37.9 µM), for inactives: at the highest dose activity change, negative = inhibition, actives largely listed as inhibitors. 300,000 compounds, 1.2% hits. AID 540256, 2011; calls by dose curve; tested in HEK293 cells; also: nearly all actives have a fitted effect of over 50% in size
Vaccinia mCherry – qHTS for Stage-Specific Inhibitors of Vaccinia Orthopoxvirus: mCherry Reporter Primary qHTS | Vaccinia virus mCherry reporter infection, fluorescence | Potency, µM (top dose mostly 36.5 µM), without a hit: top-dose activity change, negative = inhibition, most hits filed as inhibitors | 310,000 compounds, 0.63% hits | AID 720579, 2013; calls by dose curve; tested in A549 cells; also: nearly all actives have a fitted effect of over 35% in size
VACV Venus inh – qHTS for Stage-Specific Inhibitors of Vaccinia Orthopoxvirus: Venus Reporter Primary qHTS | Potency, µM (highest dose often 36.5 µM), without a hit: top-dose activity change, negative = inhibition, most hits filed as inhibitors | AID 720580, 2013 | 330,000 compounds, 0.46% hits | Vaccinia virus Venus reporter expression, fluorescence; calls by dose curve; tested in A549 cells; also: nearly all actives have a fitted effect of over 30% in size
HCV inhibitor – qHTS Assay for Inhibitors of Hepatitis C Virus (HCV). AID 651820, 2012. 340,000 compounds, 3.4% hits. Huh7.5.1 HCVcc-Cre infection, luciferase reporter, 44 h. Potency, µM (top dose mostly 41.8 µM), inactives show top-dose activity change, negative = inhibition, most hits filed as inhibitors; active = well fitted inhibition curve with a large enough effect; inconclusive = small, poorly fitted or top-dose-only effect, or another doubt; inactive = no such curve, though single readings can be large or run the other way
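Luciferase read-out (15 sec integration) after a 15 min room-temperature substrate step quantifies HCVcc-Cre infection. Cells, 1,000 per well, had compound added 4 h post-plating, then virus at ~0.5 moi, and were cultured 44 h.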
Active calls of the source: *; [ ] = dose if it differs, or a comment. Shown are actives, neighbours in structure and some others; about 4.6% of the full set was active somewhere. % is scaled to controls: 0 for no effect and ±100 for the full control effect; potency is read from the fitted curve at half-maximal effect.

CCc1nc(SCC(=O)c2ccccc2)c2c(=O)n(C)c(=O)n(C)c2n1 was read as Marburg entry inh inconclusive, LASV entry inh 14.1%[46.1 µM], Vaccinia mCherry -4.5%, VACV Venus inh -6.5% and HCV inhibitor 12.6µM*.
For CC(=O)c1ccc(NC(=O)CSc2nnc(Cn3cnc4ccccc43)o2)cc1 the results were Marburg entry inh 7.5%, LASV entry inh 10.2%, Vaccinia mCherry -10.6%, VACV Venus inh -13.3% and HCV inhibitor 11.0%.
Screening Fc1ccccc1C1c2[nH]c3ccccc3c2CCN1Cc1cccn1-c1ncccn1 (centres undefined) returned Marburg entry inh 3.16µM*, LASV entry inh inconclusive, Vaccinia mCherry inconclusive, VACV Venus inh 11.3% and HCV inhibitor -20.9%.
Screening CCOC(=O)N1C(=O)[C@](c2ccc(Cl)cc2)(C(C)C)N1C(=O)OCC returned Vaccinia mCherry 10µM*, VACV Venus inh inconclusive and HCV inhibitor 12.9%.
For CC(=O)Nc1nonc1-c1nnc(SCC(=O)Nc2ccc(C)cc2)n1-c1ccccc1 the results were Marburg entry inh -13.0%[46.1 µM], LASV entry inh inconclusive, Vaccinia mCherry -7.7% and VACV Venus inh -11.7%.
For CCC(=O)N1CCN(c2ccc(NC(=O)COc3ccccc3[N+](=O)[O-])cc2)CC1 the results were HCV inhibitor 11.2µM*.
For C[C@H]1COc2cccc(N3CCCC3)c2S(=O)(=O)N1 the results were LASV entry inh 10.0%[46.1 µM].
CCOc1ccccc1OCC(=O)Nc1ccc2[nH]c(=O)[nH]c2c1 was read as HCV inhibitor 12.6µM*.
COc1ccc(C(=O)O/N=C(\N)c2ccccc2)c(OC)c1 was read as Marburg entry inh 1.46µM*, LASV entry inh inconclusive, Vaccinia mCherry 2.1%, VACV Venus inh -16.0% and HCV inhibitor inconclusive.
NC(Cc1cc(I)c(Oc2ccc(O)c(I)c2)c(I)c1)C(=O)O (centres undefined) was read as Vaccinia mCherry -10.3% and VACV Venus inh -2.7%.
Cc1cccc(OCC(=O)Nc2nonc2-c2ccc(Br)cc2)c1C was read as Marburg entry inh 12.1%[46.1 µM], LASV entry inh -1.9%[46.1 µM], Vaccinia mCherry -11.7% and VACV Venus inh -2.0%.
Screening C/C(=N\NC(=O)C(c1ccccc1)c1ccccc1)c1ccccn1 returned Marburg entry inh inconclusive, LASV entry inh inconclusive, Vaccinia mCherry inconclusive, VACV Venus inh inconclusive and HCV inhibitor 11.2µM*.
Screening COC(=O)C[C@H]1c2ccccc2[C@@H]2C(=C[C@@H](C)[C@H]3C(=O)N(c4ccccc4)C(=O)[C@H]32)N1C(=O)OC returned Marburg entry inh 10.2%[14.2 µM].
For CCCOC1(C(F)(F)F)NC(=O)N(c2ccc(Cl)cc2)C1=O (centres undefined) the results were Marburg entry inh -12.8%[46.1 µM], LASV entry inh -21.7%[46.1 µM], Vaccinia mCherry -7.7% and VACV Venus inh 8.9%.
For Cc1ccc(C(=O)c2c(N)c(C(=O)Nc3cccc(C(F)(F)F)c3)c3ccccn23)cc1 the results were Marburg entry inh 6.9%[46.1 µM], LASV entry inh -3.5%[46.1 µM], Vaccinia mCherry -24.7% and VACV Venus inh -15.2%.
Cc1ccc(S(=O)(=O)NCC(=O)NCc2ccncc2)cc1 was read as Marburg entry inh 14.6%, LASV entry inh -4.9%, VACV Venus inh -11.4% and HCV inhibitor 2.4%.
Screening COc1ccc(-c2nn(CC(=O)NCCc3ccccc3)c(=S)n2C)cc1 returned Marburg entry inh inconclusive, LASV entry inh 12.6µM*, Vaccinia mCherry -22.1%, VACV Venus inh -13.0% and HCV inhibitor inconclusive.
CN(CC(=O)Nc1cc(S(=O)(=O)N2CCCC2)ccc1Cl)Cc1cccs1 was read as HCV inhibitor 6.31µM*.
`COc1cc(NC(=O)CN2C(=O)C(c3ccc(Cl)cc3)=NC23CCCCC3)cc(OC)c1` gave Marburg entry inh inconclusive, LASV entry inh -21.8%[46.1 µM], Vaccinia mCherry -21.6% and VACV Venus inh -17.9%.
Cc1ccc(C(c2nnnn2CCc2ccccc2)N2CCSCC2)cc1 (centres undefined) was read as Marburg entry inh 2.24µM*, LASV entry inh inconclusive, Vaccinia mCherry -20.2%, VACV Venus inh -8.2% and HCV inhibitor -28.7%.

Assay outcomes (PubChem)
